Shown are actives, neighbours in structure and some others; about 9.4% of the full set was active somewhere.
NPC1 promoter act – activators of NPC1 promoter. Huh7 NPC1 promoter luciferase reporter, 24 h. Potency, µM (series often up to 9.22 µM), for the others: at the highest dose activation, hits mostly activators. 2.4% of 320,000 active; note: % of control where 0% means no effect; nearly all actives have a fitted effect of over 60% in size
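In 1536-well qHTS, Huh7 cells harboring an NPC1 promoter–luciferase construct received compound for 24 h; activation was quantified by luminescence following luciferase reagent addition.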
ELG1 genotox – induces genotoxicity in HEK293T cells with luciferase-tagged ELG1; AID 504466; Potency, µM (titrated, usually from 46 µM), inactives show at the top dose activity change, positive = activation, most hits filed as activators; 1.3% of 330,000 active; HEK293T ELG1-luciferase reporter, luminescence, 16 h; note: % of control where 0% means no effect; nearly all actives have a fitted effect of over 60% in size
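Genotoxic stress is detected as increased luminescence from luciferase-tagged ELG1 in HEK293T cells, measured with ONE-Glo after a 16 hr treatment at 37 °C.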
Rab9 promoter act – Rab9 promoter activation. Huh7 Rab9 promoter-luciferase reporter, luminescence, 24 h. Potency, µM (series often up to 9.22 µM), inactives show at the top dose activation, negative = inhibition, most hits filed as activators. 2.8% of 320,000 active. AID 485297; note: % of control where 0% means no effect; nearly all actives have a fitted effect of over 60% in size
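Huh7 reporter line, Rab9 promoter upstream of luciferase. Compound exposure 24 h at 37 °C in reduced-serum medium with 10% FBS. Read-out: luminescence.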
FLuc counter – inhibits or activates purified firefly luciferase, miR-21 counter-screen; P08659; purified FLuc, Km substrates, luminescence inhibition; Potency, µM (series often up to 57.5 µM), for inactives: at the highest dose activity change, negative = inhibition, usual class: inhibitors; 6.9% of 360,000 active; AID 588342;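 note: plate controls were vehicle for no effect and reference inhibitor for full effect; nearly all actives have a fitted effect of over 55% in size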
Target sequence (P08659 whole entry, looked up): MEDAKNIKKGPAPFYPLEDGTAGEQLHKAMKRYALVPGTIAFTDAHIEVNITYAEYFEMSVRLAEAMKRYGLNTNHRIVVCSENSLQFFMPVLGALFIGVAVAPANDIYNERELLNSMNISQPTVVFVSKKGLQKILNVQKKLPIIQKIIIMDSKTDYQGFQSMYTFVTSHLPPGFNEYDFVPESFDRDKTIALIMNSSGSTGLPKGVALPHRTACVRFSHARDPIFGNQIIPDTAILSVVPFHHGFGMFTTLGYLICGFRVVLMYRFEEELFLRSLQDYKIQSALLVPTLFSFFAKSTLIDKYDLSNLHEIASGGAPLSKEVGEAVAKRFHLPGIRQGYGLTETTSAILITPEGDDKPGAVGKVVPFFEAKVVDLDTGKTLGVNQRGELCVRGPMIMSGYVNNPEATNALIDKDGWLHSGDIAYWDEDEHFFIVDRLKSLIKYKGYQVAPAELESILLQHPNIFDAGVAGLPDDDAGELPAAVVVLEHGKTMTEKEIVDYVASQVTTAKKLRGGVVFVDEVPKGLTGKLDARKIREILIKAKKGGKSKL
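Biochemical qHTS of compounds, final roughly 60 µM downward over six points, against 10 nM purified firefly luciferase using Km concentrations of substrates (10 uM D-luciferin, 10 uM ATP) in Tris acetate pH 7.5 buffer; luminescence output.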
SMN2 splice up – enhancers of SMN2 splice variant expression | HEK293 SMN2-luciferase splicing reporter, luminescence, 30-36 h | Potency, µM (doses to about 46.1 µM), without a hit: at the top dose activity change, positive = activation, most hits filed as activators | 2.8% of 210,000 active | AID 1458; note: % of control where 0% means no effect; nearly all actives have a fitted effect of over 55% in size
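qHTS luciferase splicing reporter: luminescence rises when SMN2 exon 7 is included in transfected HEK293 cells. Compound exposure lasted 30-36 h at 37C, with 4.5 mM final sodium butyrate as control, followed by a ONE-Glo read.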
ELG1 repair inh – ELG1-dependent DNA repair inhibition; HEK293T ELG1-luciferase reporter, luminescence, 16 h; DNA damage induced by 5-fluorouridine; Potency, µM (top dose mostly 46.1 µM), without a hit: at the highest dose activity change, negative = inhibition, usual class: inhibitors; 2.3% of 330,000 active; AID 504467; note: % is set by controls: 0 for no effect and ±100 for the full control effect; nearly all actives have a fitted effect of over 55% in size
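DMSO vehicle served as the neutral condition. Each well held 2,000 cells given 5-fluorouridine plus compound; after 16 hr at 37 °C/5% CO2, ONE-Glo was added and luciferase measured 30 min later.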
The depositor's hits bear a star; ? = inconclusive; nt = no result shown; ! = not confirmed by another sample; [ ] = another dose, or the depositor's remark. Calls come from the whole dose curve; as a rule, active = well fitted curve in the direction sought with a large enough effect; inconclusive = small, poorly fitted or top-dose-only effect, or another doubt; inactive = no such curve, though single readings can be large; an effect the other way counts as inactive or inconclusive. Potency is the fitted concentration of half-maximal effect.

SMILES	NPC1 promoter act	ELG1 genotox	Rab9 promoter act	FLuc counter	SMN2 splice up	ELG1 repair inh
Cc1nnc(N2CCOCC2)c2nn(-c3ccccc3)c(C)c12	-3.4%	-3.9%	3.0%	0.7%	-9.1%	-22.4%
CN(C)c1ccc(CNC(=O)c2cnc3sc(N4CCOCC4)nn3c2=O)cc1	nt	nt	nt	-4.5%	nt	nt
CC(=O)N1[C@H](C)C=C[C@]1(Cc1ccccc1)C(=O)NCc1ccc(C)o1	nt	nt	nt	nt	26.7%	nt
COc1ccc(C(=O)c2sc(Nc3ccccc3)nc2N)cc1	7.7%	1.8%	18.9%	-17.7%	nt	?
COC(=O)Cc1csc(Nc2ccccc2Cl)n1	?	?	3.55µM*	19µM*	?	?
CCc1cccc(C)c1NC(=O)Cn1ccn(-c2cccc(OC)c2)c(=O)c1=O	nt	nt	nt	-19.6%	nt	nt
COc1cc(NC(=O)c2ccco2)c(C(=O)OCC(=O)c2c[nH]c3ccccc23)cc1OC	-1.5%	-4.6%	-2.5%	1.4%	-25.7%	8.2µM*
Cc1cc(C)c(C)c(N=Nc2nc3ccccc3n2C)c1C	11.0%	?	18.7%	10.7µM*	-41.3%	?
CN(C)S(=O)(=O)c1ccc(C(=O)NCc2ccccc2)cc1	-1.6%	5.3%	-0.2%	1.5%	0.2%	1.0%
CCn1c(SCC(N)=O)nnc1-c1cc2c(C)nn(-c3ccccc3)c2s1	5.8%	0.8%	0.2%	15.1µM*	-6.6%	?
Cc1ccc(C(O)c2nc3ccccc3n2C)cc1 (centres undefined)	0.5%	-2.8%	-1.5%	4.4%	nt	-0.1%
CC(=O)Oc1ccc(-c2cccc(C(=O)O)c2)cc1	11.6%	?	-1.2%	3.79µM*	-6.8%	?
COCCCNc1ncnc2sc3c(c12)CCC(C)C3 (centres undefined)	-1.9%	-0.7%	-0.1%	?	-21.5%	?
COc1cccc(-c2noc(-c3ccc(Cl)nc3)n2)c1	3.55µM*	?	?	?	?	?
CC(=O)c1ccc(NC(=O)COCc2cc(-c3ccco3)on2)cc1	nt	nt	nt	2.9%	nt	nt
CCC1CCc2nc3sc(C(=O)Nc4ccc(C)cc4C)c(N)c3cc2C1 (centres undefined)	nt	nt	nt	2.5%	-14.2%	nt
CCC(=O)Nc1cccc(C(=O)/C=C/c2ccccc2)c1	-2.4%	?	5.6%	10.7µM*	-87.6%	?
CCCOc1ccc(/C=N/Nc2ccccc2[N+](=O)[O-])c(O)c1	?	?	?	0.107µM*	-94.6%	?
Cc1ccc(Oc2nc3c(c(=O)n(Cc4ccccc4)c(=O)n3C)n2C)cc1C	nt	nt	nt	-2.1%	-52.3%	nt
C=CCOc1ccccc1/C=N/NC(=O)c1ccc(Cl)cc1Cl	?	0.6%	?	15.1µM*	1.8%	-4.9%
COC(=O)c1ccc(COc2ccccc2/C=C(\C#N)C(=O)NC(C)C)cc1	-0.9%	14.8%	-1.4%	1.2%	-5.1%	?
Cc1nnc(SCC(=O)Nc2ccc(N(C)C)cc2)[nH]c1=O	nt	nt	nt	-15.5%	4.9%	nt
COc1cccc(Cn2c(=O)n(-c3ccc(C)c(F)c3)c(=O)c3sc4ccccc4c32)c1	nt	nt	nt	0.2%	6.4%	nt
CCS(=O)(=O)c1ccc(O)c(NC(=O)Nc2ccc(C(C)(C)C)cc2)c1	-1.4%	-13.5%	-7.0%	-18.6%	nt	14.6µM*
Cc1cc(C)c(NC(=O)c2sc3nc(C)cc(C)c3c2N)c(C)c1	nt	nt	nt	-3.5%	-2.0%	nt
SMILES	NPC1 promoter act	ELG1 genotox	Rab9 promoter act	FLuc counter	SMN2 splice up	ELG1 repair inh
O=c1c2ccccc2cnn1-c1ccc(Br)cc1	0.708µM*	?	1.58µM*	3.38µM*	2.82µM*	?
O=C(COC(=O)Cn1cnc2ccccc21)Nc1cc2c(cc1Cl)C(=O)c1ccccc1C2=O	3.16µM*	?	2.82µM*	?	17.8µM*	?
CCc1ccc(S(=O)(=O)Nc2cccc(C3OCCCO3)c2)cc1	-10.0%	-10.2%	1.1%	-13.3%	-39.2%	11.6µM*
O=C(N/N=C/C(Cl)=C/c1ccccc1)c1ccco1	2.24µM*	?	1.41µM*	5.36µM*	nt	?
CCN(CC)CC[n+]1ccc2c(C)c3[nH]c4ccccc4c3c(C)c2c1	nt	nt	nt	nt	-68.2%[9.22 µM]	nt
CCOC(=O)c1sc(NC(=O)/C=C/c2c(F)cccc2Cl)nc1C	20.4%	-0.1%	25.4%	0.2%	1.3%	15.9%
Cc1cc(C)c(NN=c2c(=O)c3ccccc3c2=O)c(C)c1	2.82µM*	?	1.78µM*	0.953µM*	12.6µM*	?
Cc1ccccc1C(=O)O/N=C(\N)c1cccc([N+](=O)[O-])c1	?	?	4.47µM*	0.601µM*	?	?
COc1ccc(NC(=O)c2c(C)oc3ccc(O)c(CN4CCC(C)CC4)c23)cc1Cl	nt	nt	nt	-8.0%	-11.8%	nt
COc1ccc(CCNC(=O)c2sc3cc(C)ccc3c2Cl)cc1	0.3%	0.2%	-2.2%	5.5%	-23.4%	2.9%
CC(C)OC(=O)CN1C(=O)S/C(=C/c2ccc(N3CCCCC3)o2)C1=O	0.9%	27.6%	-3.3%	21.3µM*	-10.0%	?
C/C(=N\NC(=O)c1ccc(Cl)cc1)c1ccc(N2CCOCC2)cc1	-1.7%	7.3%	0.6%	-3.7%	6.2%	23.6%
CCOc1ccc(CCNC(=O)c2cc(=O)[nH]c3ccc(S(=O)(=O)N4CCCCC4)cc23)cc1OCC	nt	nt	nt	-0.3%	nt	nt
CCn1c(C(=O)OC)cc2c1ccn2-c1ccc(F)cc1	?	16.4µM*	?	9.53µM*	15.8µM*	?
CCN(CC)c1ccc(N=Cc2cc(Br)ccc2O)cc1	-0.7%	-7.3%	-5.5%	9.53µM*	-17.0%	?
O=C(c1ccc(CS(=O)Cc2ccccc2Cl)o1)N1CCN(c2ccccn2)CC1 (centres undefined)	-44.9%	-10.7%	-2.3%	-1.0%	nt	20.6µM*
CCOc1ccccc1NC(=O)CN(C)S(=O)(=O)c1ccc2nc(C)sc2c1	nt	nt	nt	-12.2%	-8.2%	nt
CCc1ccc(S(=O)(=O)NCc2nc3cccnc3n2Cc2ccccc2Cl)cc1	nt	nt	nt	2.2%	nt	nt
COc1ccc2nc3sc(C(=O)N4CCN(c5ccc(F)cc5)CC4)cc3cc2c1	nt	nt	nt	-1.1%	1.9%	nt
CC(=O)COc1nc2c(c(-c3ccco3)c1C#N)CCc1ccccc1-2	10.8%	-5.1%	-0.5%	0.3%	nt	8.2µM*
CC(=O)N1N=C(c2c(-c3ccccc3)c3cc(C)ccc3[nH]c2=O)CC1c1ccco1 (centres undefined)	-3.5%	-4.0%	-7.5%	0.0%	-1.5%	23.1µM*
O=C(NNC(=O)c1ccc(F)cc1)c1ccncc1	1.6%	-1.6%	-0.5%	-0.1%	nt	-2.3%

Assay outcomes as filed in PubChem BioAssay.
